Sampled rows, rich in hits. Any-hit rate of the full collection: about 3.5%.
Pf apPOL block = Pf-apPOL inhibitors, biochemical, fluorescence; Plasmodium falciparum apicoplast DNA polymerase (apPOL); Recombinant Pf-apPOL, molecular beacon fluorescence, 1.5 h; inhibition, % at 10 µM; 210,000 compounds, 0.25% hits; AID 1794808, 2022
mHTT-CaM PPI inh = mutant huntingtin-calmodulin interaction inhibitors – biochemical, AlphaScreen, primary screen; P42858; AlphaScreen His-mHTT/GST-CaM binding, luminescence; inhibition, % at 15 µM; 190,000 compounds, 3.6% hits; AID 1671202, 2021;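 also: 0% = both proteins with DMSO and 100% = one protein alone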
* = called active by the depositor; i = inactive; . = no result shown; + = active, no number; ! = not confirmed by another sample. Rule as the data show it: active = inhibition above about 50%; inactive = the rest.

SMILES	Pf apPOL block	mHTT-CaM PPI inh
CCOCC(=O)N1CCCC(c2ccnc(Nc3ccc(C)cc3)n2)C1 (centres undefined)	-3.2	38.0
CCOC(=O)C1CCCN(C(=O)c2cncc(-c3ccccc3F)c2)C1 (centres undefined)	3.4	4.4
O=S(=O)(Nc1ccccc1F)c1ccc2[nH]c3c(c2c1)CCCC3	-5.8	55.6*
Cc1ccc(CN2CCC(C(O)c3ccccn3)CC2)s1 (centres undefined)	-1.5	-0.2
COc1cccc(C2C3=C(Nc4ncnn42)c2ccccc2OC3c2ccccc2F)c1 (centres undefined)	6.6	5.0
COc1ccc2c(c1)C1C=CCC1C(C(=O)O)N2 (centres undefined)	1.6	99.7*
COC(CNC(=O)c1ccc(N2CCc3ccccc32)c([N+](=O)[O-])c1)OC	-3.7	58.0*
Cc1[nH]c2c(c1C)C(=O)CC(C)(C)C2	.	68.0*
CCn1c(=O)c(-c2ccc(C(=O)NC(C)(C)C)cc2)nc2ccccc21	-0.7	-0.4
CC1(C)CC(=O)C2=C(C1)N=C1c3ccccc3C(=O)C1C2c1cc([N+](=O)[O-])ccc1O (centres undefined)	-5.8	53.0*
Cc1ccccc1NS(=O)(=O)c1cccc2cccnc12	-7.7	-2.0
Cc1ccc(-c2nnc(N3CCC(C(=O)N4CCCC(C)C4)CC3)o2)cc1 (centres undefined)	0.4	21.8
Cc1cccc(-c2noc(C3CCCN3C(=O)COc3ccc(Cl)cc3C)n2)c1 (centres undefined)	-3.5	76.4*
CCOc1ccc(C(=O)N2CCCN(c3ncccc3-c3nc(C(C)C)no3)CC2)cc1	-3.3	2.7
COc1cccc(-c2nc(C3CCN(C(=O)c4cccc(C)c4)CC3)no2)c1	6.0	5.8
Fc1ccc(C2=CC(c3ccccc3OC(F)F)n3ncnc3N2)cc1 (centres undefined)	-5.8	10.0
COc1ccc(Cl)cc1NC(=O)C(C)Oc1ccccc1 (centres undefined)	-8.2	-98.6
CCCCN(C)C(=O)c1ccc(CS(=O)(=O)Cc2ccccc2Cl)o1	-7.7	-2.0
COc1ccc(NC(=O)N2CCc3c(c(COc4ccc(F)cc4)nn3C)C2)cc1F	-2.8	34.6
COc1ccc(N2CC(c3nnc(NC(=O)c4cccc(F)c4)o3)CC2=O)cc1 (centres undefined)	-0.4	46.9
Cc1cc(F)ccc1NC(=O)c1cc2n(n1)CCCN(Cc1ccccc1)C2=O	-1.8	-1.7
CC1=CC(=O)C(C(C)C)=C/C1=N\Oc1c([N+](=O)[O-])cc(Cl)cc1[N+](=O)[O-]	-0.3	+
COC(=O)c1ccc(OCC2c3cc(OC)c(OC)cc3CCN2C(=O)C2CC2)cc1 (centres undefined)	-7.1	29.7
Cc1cccc(-c2noc(C3CCCN3C(=O)c3ccccc3C)n2)c1 (centres undefined)	-5.1	-4.1
CCOc1cc(/C=C2\SC(=N)NC2=O)ccc1OCc1ccccc1	-5.1	20.0
SMILES	Pf apPOL block	mHTT-CaM PPI inh
Cc1ccnc(Nc2ccc(NCCNC(=O)c3c(F)cccc3F)nn2)c1	-5.6	99.8*
COc1cc(O)c2c(c1)oc(=O)c1c3cc(O)c(O)cc3oc21	51.3*	.
COc1cccc(C2C(C#N)=C(N)N(c3ncn[nH]3)C3=C2C(=O)CC(C)(C)C3)c1 (centres undefined)	-2.9	2.0
COc1ccc(Nc2cc(N3CCOCC3)c3noc4c3c2C(=O)c2ccccc2-4)cc1	0.8	43.0
COc1c(C(=O)NCc2ccc3c(c2)OCO3)sc2ccc(Cl)cc12	-2.0	-2.9
CCN(CC)c1ccc(NC(=O)c2ccccc2OC)cc1C	-9.3	19.5
CCN1C(=O)NC(=O)/C(=C/c2cn(CCOc3ccc4c(c3)OCO4)c3ccccc23)C1=O	-8.0	6.0
CCNC(=O)c1cc2c(=O)n3ccccc3nc2n(Cc2ccco2)c1=N	15.5	18.0
O=S(=O)(Cc1ccc(C(F)(F)F)cc1)c1c[nH]c2ccccc12	-0.1	14.0
COc1cc(/C=C2\SC(=N)NC2=O)ccc1Oc1ccc(C(F)(F)F)cc1[N+](=O)[O-]	-3.6	50.0*
CCOc1cc(/C=C/c2ccc3cccc(O)c3n2)ccc1O	-7.1	47.9
CN1CCCc2cc(C(CNC(=O)Nc3cccs3)N3CCCC3)ccc21 (centres undefined)	2.2	55.4*
CSc1ccccc1NC(=O)c1ccc(-n2ccnc2)nn1	-3.5	31.3
Cc1ccnc(Nc2nc(-c3cccs3)cs2)c1	-5.0	24.8
NNc1nc(Nc2ccccc2)nc(N2CCOCC2)n1	-0.7	98.4*
O=C(NCc1ccccc1)N1CCC(n2c(-c3ccoc3)nc3cccnc32)C1 (centres undefined)	0.8	8.2
N=c1oc2c(Cl)cc(Cl)cc2cc1C(N)=O	-2.1	91.0*
O=C(NCCCN1CCCCC1)C1CCCN(c2cnn(Cc3ccccc3)c(=O)c2)C1 (centres undefined)	-4.7	-2.5
CC(C)NC(=O)C1CCCN(c2nnc3ccc(Cl)cn23)C1 (centres undefined)	5.7	0.5
CCN1CCN(Cc2c(O)ccc3c2OC(=Cc2cc(Cl)cc4c2OCOC4)C3=O)CC1	8.4	54.9*
C=CCNC(=O)c1c[nH]c2ccc(S(=O)(=O)N(CC)c3ccc(F)cc3)cc2c1=O	-10.2	15.0
Cc1ccsc1C(C1=C(O)CC(C)(C)CC1=O)C1C(=O)CC(C)(C)CC1=O (centres undefined)	-7.3	1.4
COc1cc(Cl)c(S(=O)(=O)N2CCCCC2)cc1Cl	-2.0	-1.8
CC1=C(C(=O)Nc2ccc(Cl)cc2)C(c2cccc([N+](=O)[O-])c2)n2c(nc3ccccc32)N1 (centres undefined)	3.6	72.0*
CCOc1ccc(C2CC(c3ccccc3O)=NN2)cc1 (centres undefined)	-1.2	17.0
SMILES	Pf apPOL block	mHTT-CaM PPI inh
CCCCCC1CC(C/C(C)=N/NC(N)=S)C(=O)O1 (centres undefined)	.	i
Cc1ccc(NC(=O)c2cn3c(n2)CCCC3)cc1C	0.5	-1.9
CCOC(=O)c1ccccc1NC(=O)N1CCC2(CC1)Nc1cc(F)ccc1-n1cccc12	-2.9	50.2*
COc1ccc(C(NC(=O)C(C)C)c2ccc3cccnc3c2O)cc1OC (centres undefined)	3.4	100.0*
Cc1ccc(NCCC(=O)c2cccc([N+](=O)[O-])c2)cc1	-5.0	27.2
O=C(NC1CC1)c1cnn2c(-c3ccccn3)ccnc12	-2.5	-0.4
COc1ccc(N2COc3ccc(Cl)cc3C2)cc1	1.5	73.0*
Nc1cc(=O)[nH]c(SCCOc2ccc(Cl)cc2)n1	-9.5	100.3*
CCc1cccc(CC)c1NC(=O)CN1C(=O)c2ccccc2C1=O	-1.8	-3.2
COc1ccc2nc(NC3=NC(c4ccccc4)CC(=O)N3)nc(C)c2c1 (centres undefined)	59.5*	53.8*
COCC(=O)N1CCCCC1c1nncn1Cc1ccccc1 (centres undefined)	-6.6	-4.8
CCCN(CCC)S(=O)(=O)c1ccc(C(=O)NNC(=O)c2sc3ccccc3c2Cl)cc1	-2.3	.
CCN1C(=O)Cc2cc(C(=O)NCc3cccnc3)ccc21	1.5	6.6
Cc1ccccc1N(CC(=O)NCc1ccco1)S(C)(=O)=O	64.7*	1.6
CCC(=O)NC(c1ccc(OC)c(OC)c1)c1ccc2cccnc2c1O (centres undefined)	94.1*!	100.0*
